One test deals with hPUF_MT(F856A) (UniProt Q14671 SEQ:1-349, F856A). Description: EMSA. To be noted: tags: MBP; label: Alexa680 at 5' and 3'; ssRNA. On the technique in general: In EMSA bound probe runs differently from free probe, usually more slowly.
For another test, the target named is hPUF_MT(F865A) (UniProt Q14671 SEQ:1-349, F865A). Kind of test: EMSA; smaller contribution than F856. Particulars: tags: MBP; label: Alexa680 at 5' and 3'; ssRNA.
Test [1] addresses T1, hPUF_MT(R5:A_13R)(R5:A_13Y)2(R6:C_13Y)3.
T1 chain: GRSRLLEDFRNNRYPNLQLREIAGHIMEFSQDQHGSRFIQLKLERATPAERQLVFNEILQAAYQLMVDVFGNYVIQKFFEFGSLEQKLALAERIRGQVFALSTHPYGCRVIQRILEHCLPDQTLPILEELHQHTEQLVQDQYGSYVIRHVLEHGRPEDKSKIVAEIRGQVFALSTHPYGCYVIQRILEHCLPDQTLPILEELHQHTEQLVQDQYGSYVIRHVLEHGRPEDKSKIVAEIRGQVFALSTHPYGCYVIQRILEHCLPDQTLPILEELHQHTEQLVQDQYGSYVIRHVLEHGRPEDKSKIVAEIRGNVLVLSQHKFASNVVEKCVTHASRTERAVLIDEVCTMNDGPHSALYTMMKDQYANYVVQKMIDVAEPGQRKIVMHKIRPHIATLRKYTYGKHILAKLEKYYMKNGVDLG
Kind of test: EMSA; 13R about 10 times greater. Particulars: label: Alexa680 at 5' and 3'; ssRNA.

For CCAGAAUUGUAUAUAUUCG, the binding signal in the test with hPUF_MT(F856A) and with hPUF_MT(F865A) was ~0.1 fold of WT in each case.
As for CCAGAAUUGCACACAUAUUCG, the binding signal in test [1] is ~0.1 fold of 13R protein.

Source of the values: patent US11472855, “RNA-binding protein” (Panitch Schwarze Belisario & Nadel LLP).
